This is an account of results in PubChem BioAssay (Tox21).

SMILES strings stand for the structures. Inconclusive results are not listed. Values without a mark were called inactive. Active and inactive are the calls of the source. Unless noted, the call rests on the fitted dose curve; in most records, active means well fitted curve in the direction sought with a large enough effect in the repeat runs; inconclusive means weak or mixed curves; inactive means no such curve, though single readings can be large; an effect the other way counts as inactive or inconclusive.

Experiment [1] deals with Retinoic acid receptor RXR-alpha (Homo sapiens) (UniProt P19793). As to the kind of experiment: qHTS assay to identify small molecule agonists of the RXR signaling pathway (AID 1159527; calls by dose curve; further: nearly all actives have a fitted effect of over 35% in size). In outline:
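Beta-lactamase reporter assay, agonist format. Engineered HEK 293T line, charcoal-stripped FBS at 2%, overnight (16 hr) exposure, fluorescence at 460 and 530 nm after 405 nm excitation.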
A general note: In qHTS, concentration-response curves come from the screen itself.

Experiment [2] is described as follows: qHTS assay to identify small molecule agonists of the RXR signaling pathway - cell viability counter screen (AID 1159529).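 Further: HEK 293T cells carrying an RXR-alpha UAS beta-lactamase reporter; series mostly up to about 77 µM; nearly all actives have a fitted effect of over 50% in size.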 In outline: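 Same-well viability check after the LiveBLAzer FRET read: CellTiter-Glo added, luminescence measured after 30 min at room temperature. Reporter HEK 293T cells had been treated with compounds for 16 hr following a 5 hr preincubation.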

Experiment [3] is described as follows: qHTS assay to identify small molecule antagonists of the retinoid acid receptor (RAR) signaling pathway - cell viability counter screen (AID 1159551). Further: nearly all actives have a fitted effect of over 35% in size. In outline: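 Measured by luminescent ATP detection, viability reflects C3RL4 cells treated 6 h at 37 C with test chemicals in the presence of 1 uM (final) retinol.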
Experiment [4] can be described thus: qHTS assay to identify small molecule antagonists of the retinoic acid receptor (RAR) signaling pathway (AID 1159552; further: nearly all actives have a fitted effect of over 50% in size). In outline:
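Readout: luciferase luminescence, 30 min post-reagent at RT. Setup: C3RL4 RARE reporter cells, compounds plus retinol 1 uM final, 6 hr incubation at 37 C and 5% CO2.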

The nature of experiment [5]: qHTS assay to identify small molecule agonists of the retinoic acid receptor (RAR) signaling pathway (AID 1159553). In outline:
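6 hr compound exposure (DMSO vehicle) of overnight-plated C3RL4 RARE-luc cells at 37 C; luminescence quantified after 30 min RT with luciferase reagent.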

The target in experiment [6] is Luciferin 4-monooxygenase (Photinus pyralis) (UniProt P08659). As to the kind of experiment: qHTS assay to identify small molecule inhibitors of firefly luciferase (AID 1224835). Further: nearly all actives have a fitted effect of over 25% in size. Further: potency means the concentration at half of the fitted maximal effect. On activity change, negative = inhibition: series mostly up to about 120 µM. In outline:
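Biochemical qHTS: compounds run as interplate titrations against purified firefly enzyme, with D-luciferin and ATP each at its KM concentration. Light output recorded by CCD imaging.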

Experiment [7] can be described thus: qHTS assay to identify small molecule agonists of the constitutive androstane receptor (CAR) signaling pathway - cell viability counter screen (AID 1224836). Further: series mostly up to about 92 µM; nearly all actives have a fitted effect of over 45% in size. In outline: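 Compound titrations (15 concentrations) went onto HepG2-CYP2B6-hCAR cells 4 h after seeding, alongside PK11195 at a final 0.75 uM; a 23 h, 37 C/5% CO2 incubation preceded CellTiter-Fluor viability measurement.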

For experiment [8], the target named is Nuclear receptor subfamily 1 group I member 3 (Homo sapiens) (UniProt Q14994). The experiment is described as follows: qHTS assay to identify small molecule agonists of the constitutive androstane receptor (CAR) signaling pathway (AID 1224839).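 Further: HepG2 cells stably carrying human CAR and a CYP2B6 luciferase reporter; series mostly up to about 92 µM; nearly all actives have a fitted effect of over 15% in size.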 In outline: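 In this screen, CAR-driven CYP2B6 promoter activity is measured by luminescence in HepG2-CYP2B6-hCAR cells after 24 h with test compounds and 0.75 uM PK11195 (final concentration).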
Sequence of Nuclear receptor subfamily 1 group I member 3 (Homo sapiens) (Q14994 whole entry, looked up): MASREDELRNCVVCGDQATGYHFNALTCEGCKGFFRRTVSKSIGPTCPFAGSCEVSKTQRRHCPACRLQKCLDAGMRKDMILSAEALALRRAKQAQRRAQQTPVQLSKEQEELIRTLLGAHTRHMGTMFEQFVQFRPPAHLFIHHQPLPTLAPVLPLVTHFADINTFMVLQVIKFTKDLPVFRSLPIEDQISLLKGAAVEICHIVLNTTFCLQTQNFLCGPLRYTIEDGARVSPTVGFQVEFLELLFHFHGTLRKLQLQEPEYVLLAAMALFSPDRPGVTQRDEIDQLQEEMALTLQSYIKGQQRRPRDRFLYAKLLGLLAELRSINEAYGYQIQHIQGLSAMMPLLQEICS

A short description of experiment [9]: qHTS assay to identify small molecule antagonists of the estrogen related receptor signaling pathway with the pleiotropic PPARgamma coactivator (PGC) from Tox21 10K library - cell viability counter screen (AID 1224840; active means well fitted cell-killing curve with a large enough effect in the repeat runs, not every such curve was filed as active; further: nearly all actives have a fitted effect of over 40% in size). In outline:
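Seeded PGC/ERR cells (2,000/well, 6 h, 37 C/5% CO2) get compound by pin tool; 17.5 h incubation at 37 C; CellTiter-Fluor added, 30 min, fluorescence measured.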

Experiment [10] deals with Thyrotropin receptor (Homo sapiens) (UniProt P16473). The experiment is described as follows: qHTS assay to identify small molecule agonists of the thyroid stimulating hormone receptor (TSHR) signaling pathway (AID 1224843; calls by dose curve; further: nearly all actives have a fitted effect of over 45% in size). In outline: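 HEK293/TSHR, 800 cells/well; cpd 30 min RT; add cAMP-d2 + anti-cAMP-cryptate, 1 h RT; fluorescence read on plate reader. 15-pt titration, n=3.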
Sequence of Thyrotropin receptor (Homo sapiens) (P16473 whole entry, looked up): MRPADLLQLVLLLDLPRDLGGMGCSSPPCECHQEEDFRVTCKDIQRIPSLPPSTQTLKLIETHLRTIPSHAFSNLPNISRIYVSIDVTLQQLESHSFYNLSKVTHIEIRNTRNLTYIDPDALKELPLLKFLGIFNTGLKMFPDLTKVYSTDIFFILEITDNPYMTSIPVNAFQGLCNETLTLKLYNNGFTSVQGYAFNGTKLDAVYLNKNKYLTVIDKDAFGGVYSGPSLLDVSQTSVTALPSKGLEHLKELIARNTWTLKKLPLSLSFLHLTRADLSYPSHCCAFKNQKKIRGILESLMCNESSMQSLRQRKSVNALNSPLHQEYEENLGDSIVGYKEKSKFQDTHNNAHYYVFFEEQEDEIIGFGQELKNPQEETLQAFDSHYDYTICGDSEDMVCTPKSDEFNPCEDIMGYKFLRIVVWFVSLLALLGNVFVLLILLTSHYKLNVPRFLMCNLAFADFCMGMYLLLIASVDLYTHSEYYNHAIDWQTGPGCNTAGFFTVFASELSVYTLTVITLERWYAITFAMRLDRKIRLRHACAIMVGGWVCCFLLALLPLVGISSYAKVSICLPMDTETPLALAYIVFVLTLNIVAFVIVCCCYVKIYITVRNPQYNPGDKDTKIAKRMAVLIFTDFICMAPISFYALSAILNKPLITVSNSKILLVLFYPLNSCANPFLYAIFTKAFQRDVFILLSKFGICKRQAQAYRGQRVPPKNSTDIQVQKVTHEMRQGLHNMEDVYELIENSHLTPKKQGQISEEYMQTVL

Experiment [11] in a line: qHTS assay to identify small molecule agonists of the hypoxia (HIF-1) signaling pathway - cell viability counter screen (AID 1224844; calls by dose curve; further: nearly all actives have a fitted effect of over 50% in size). In outline: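 HRE-bla ME-180; 0.5% dFBS; cpd 17 h, 37C, 5% CO2; CellTiter-Glo lum., 30 min RT, post-FRET read, same wells.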
Experiment [12] can be described thus: qHTS assay to identify small molecule agonists of H2AX (AID 1224845; active means well fitted activation curve with a large enough effect in the signal ratio in the repeat runs, not every such curve was filed as active; the % refers to the signal ratio). In outline: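 Wild-type CHO-K1 cells, plated overnight, exposed 3hr at 37C to 15 concentrations (0.76% DMSO final). Lysed, then HTRF anti-pH2AX (S139) cryptate and anti-H2AX-d2 antibodies, 24 hr room temperature; 665/620 nm emission read.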
Experiment [13] is described as follows: qHTS assay to identify small molecule agonists of the hypoxia (HIF-1) signaling pathway (AID 1224846; active means well fitted activation curve with a large enough effect in the signal ratio in the repeat runs, not every such curve was filed as active; the % refers to the signal ratio). In outline:
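Reporter induction in HRE-bla ME-180 cells is taken as agonism: cells sit 5 hrs after plating, receive compounds or DMSO only, incubate 17 hrs at 37C under 5% CO2, and are loaded with CCF4-AM for beta-lactamase FRET measurement.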

Experiment [14] in a line: qHTS assay to identify small molecule antagonists of the estrogen related receptor (ERR) signaling pathway from Tox21 library - cell viability counter screen (AID 1224834). Further: nearly all actives have a fitted effect of over 30% in size. In outline: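 Seeded ERR cells were rested 6 h at 37 C/5% CO2 before compounds, positive and negative controls or DMSO were added. Incubation continued for 17.5 h, and viability was then quantified by CellTiter-Fluor fluorescence.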

Experiment [15] in a line: qHTS assay to identify small molecule antagonists of the constitutive androstane receptor (CAR) signaling pathway - cell viability counter screen (AID 1224837). Further: series mostly up to about 92 µM; nearly all actives have a fitted effect of over 45% in size. In outline: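 To flag cytotoxic false antagonists, HepG2 hCAR/CYP2B6-2.2kb cells were treated 23 hr with 15-concentration compound series and 50 nM CITCO at 37 C/5% CO2; CellTiter-Fluor fluorescence was the measured end point.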

The target in experiment [16] is Nuclear receptor subfamily 1 group I member 3 (Homo sapiens) (UniProt Q14994). As to the kind of experiment: qHTS assay to identify small molecule antagonists of the constitutive androstane receptor (CAR) signaling pathway (AID 1224838).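 Further: HepG2 cells stably expressing hCAR with CYP2B6 luciferase reporter stimulated by CITCO; nearly all actives have a fitted effect of over 40% in size.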 In outline: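 Human hepatoma HepG2 cells expressing hCAR and a CYP2B6 promoter (2.2 kb) luciferase construct; compound titration (15 points) with 50 nM CITCO final, 24 h at 37 C/5% CO2; luminescence via ONE-Glo after 30 min at room temperature.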

A short description of experiment [17]: qHTS assay to identify small molecule agonists of H2AX - cell viability counter screen (AID 1224847; calls by dose curve; further: top concentration of the series differs between compounds; nearly all actives have a fitted effect of over 30% in size). In outline: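 Read-out: CellTiter-Glo luminescence, 30 min RT. Cells: wild-type CHO-K1, 1000/well, 10% FBS, plated overnight at 37C. Treatment: 15 concentrations, 3 hr, 37C, 0.76% DMSO.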
Experiment [18] is described as follows: qHTS assay to identify small molecule antagonists of the estrogen related receptor signaling pathway with the pleiotropic PPARgamma coactivator (PGC) from Tox21 10K library (AID 1224841; call rule not given here; further: series mostly up to about 92 µM; actives are mostly falling curves and most rising ones were filed inactive; nearly all actives have a fitted effect of over 50% in size). In outline:
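Test chemicals dissolved in DMSO were applied to pre-incubated (6 h) PGC/ERR cells at 2,000 cells/well for an 18 h, 37 C treatment; reporter luminescence was then read using One-Glo.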

A short description of experiment [19]: qHTS assay to identify small molecule antagonists of the estrogen related receptor (ERR) signaling pathway from Tox21 library (AID 1224848). Further: nearly all actives have a fitted effect of over 50% in size. In outline:
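Compounds dissolved in DMSO are pin-transferred onto ERR reporter cells (2,000 per well) that have settled for 6 h at 37 C. Plates then incubate 18 h at 37 C before ONE-Glo luciferase reagent and a luminescence read 30 min later.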
On the % scale 0 is the no-effect control and ±100 the full control effect.

Sequence of Luciferin 4-monooxygenase (Photinus pyralis) (P08659 whole entry, looked up): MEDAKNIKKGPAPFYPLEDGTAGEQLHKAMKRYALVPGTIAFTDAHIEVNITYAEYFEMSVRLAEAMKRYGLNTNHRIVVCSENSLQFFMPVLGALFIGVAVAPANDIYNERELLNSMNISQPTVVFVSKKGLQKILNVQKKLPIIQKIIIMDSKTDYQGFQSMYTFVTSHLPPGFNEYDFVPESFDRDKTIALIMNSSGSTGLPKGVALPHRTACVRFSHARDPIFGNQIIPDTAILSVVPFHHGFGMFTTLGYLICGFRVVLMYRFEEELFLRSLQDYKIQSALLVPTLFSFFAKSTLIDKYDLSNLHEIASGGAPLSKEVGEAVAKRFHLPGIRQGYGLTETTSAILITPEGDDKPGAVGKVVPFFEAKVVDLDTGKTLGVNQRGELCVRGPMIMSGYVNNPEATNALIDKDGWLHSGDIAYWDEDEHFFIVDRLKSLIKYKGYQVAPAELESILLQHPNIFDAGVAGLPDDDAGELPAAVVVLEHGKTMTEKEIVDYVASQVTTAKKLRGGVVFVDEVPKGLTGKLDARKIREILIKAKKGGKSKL
Sequence of Retinoic acid receptor RXR-alpha (Homo sapiens) (P19793 whole entry, looked up): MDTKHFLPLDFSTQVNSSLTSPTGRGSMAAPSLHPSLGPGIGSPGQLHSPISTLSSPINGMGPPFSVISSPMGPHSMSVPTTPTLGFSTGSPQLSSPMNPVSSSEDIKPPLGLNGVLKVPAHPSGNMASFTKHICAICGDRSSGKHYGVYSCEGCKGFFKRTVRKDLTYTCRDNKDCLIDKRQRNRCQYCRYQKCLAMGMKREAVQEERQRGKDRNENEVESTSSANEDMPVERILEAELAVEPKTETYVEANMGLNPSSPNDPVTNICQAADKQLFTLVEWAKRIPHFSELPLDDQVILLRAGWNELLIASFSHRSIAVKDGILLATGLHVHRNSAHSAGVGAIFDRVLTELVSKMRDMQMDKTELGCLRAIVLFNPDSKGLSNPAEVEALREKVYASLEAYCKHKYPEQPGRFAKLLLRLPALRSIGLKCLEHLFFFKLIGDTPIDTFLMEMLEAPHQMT

As for `O=C=NCC1CCCC(CN=C=O)C1` (stereo not drawn), the Potency result in experiment [1], in experiment [5], in [6] and in experiment [8] was “inactive” each time. In addition, the outcome in experiment [2], in experiment [3], in [4], in experiment [7], in experiment [9] and in [10] was inactive. Moreover, the result in experiment [11], in [12] and in experiment [13] was inactive.

With `CN1CCOC(c2ccccc2)c2ccccc2C1` (stereo not drawn), the Potency entry in [1], in experiment [6], in experiment [16] and in experiment [8] was “inactive” throughout. Moreover, the molecule was called inactive in [2], in experiment [3], in [4], in experiment [14], in experiment [7] and in experiment [15]. In addition, the outcome in [9], in experiment [10], in experiment [11], in experiment [12] and in [17] was inactive.

As for `CC1(C)CC(OC(=O)CCCCCCCCC(=O)OC2CC(C)(C)NC(C)(C)C2)CC(C)(C)N1`, the results for the activation in experiment [1], in [10] and in [13] were -1.61% [at 15.8 µM], -8.72% [at 19 µM] and -0.0727% [at 15.8 µM], respectively. Also, the activity change, negative = cytotoxicity in experiment [2] was -17.6% [at 15.8 µM]; in experiment [3], -0.597% [at 19 µM]; in experiment [17], -4.19% [at 31.6 µM]. In addition, the activity, negative = inhibition in experiment [4] was 10.8% [at 19 µM]; in [16], 7.36% [at 19 µM]. In addition, in [5], the Potency result was “inactive”. In addition, the activity change, negative = inhibition in experiment [6] is 0.839% [at 23.6 µM]. Moreover, the viability change, negative = cytotoxic in experiment [7] is -0.169% [at 19 µM]; in experiment [9] it was -0.192% [at 19 µM]. In addition, the activation (H2AX phosphorylation) in experiment [12] was 0.0652% [at 31.6 µM].

`ONc1ccccc1`: the Potency entry in experiment [1] and in experiment [19] was “inactive” throughout. For the same molecule, the call in [2], in experiment [3], in experiment [4], in experiment [14], in experiment [7] and in [15] was inactive. The call in experiment [9], in [18], in experiment [10], in [11], in experiment [12] and in experiment [13] was inactive. The molecule was classed as inactive in [17]. Also, in [6], the Potency is 22.2 µM (active).

For `CCc1occc(=O)c1O`, the Potency entry in experiment [1], in [6] and in experiment [8] was “inactive” in each case. The outcome in [2], in experiment [3], in [4], in experiment [14], in experiment [7] and in [15] was inactive. In addition, the molecule was called inactive in experiment [9], in experiment [10], in experiment [11], in [12], in experiment [13] and in experiment [17].

Consider `COc1cc(OC)nc(O[C@H](C(=O)O)C(OC)(c2ccccc2)c2ccccc2)n1`, for which the Potency entry in [1], in [5], in experiment [6] and in experiment [16] was “inactive” in each case. Besides, the result in experiment [2], in [3], in experiment [4], in experiment [7], in [9] and in experiment [10] was inactive. Moreover, the molecule was called inactive in experiment [11], in experiment [12] and in experiment [13].

For the molecule `CC(=O)OCC(=O)Nc1cc(C#N)cc(NC(=O)COC(C)=O)c1Cl`, the Potency result in [1], in [16] and in experiment [8] was “inactive” throughout. Moreover, the result in experiment [2], in experiment [3], in experiment [4], in [14], in experiment [7] and in [9] was inactive. In addition, the molecule was classed as inactive in experiment [10], in experiment [12], in experiment [13] and in experiment [17].
